Values without a mark were called inactive. How the calls were made is not given here.

The target of the test is Pantothenate synthetase (Mycobacterium tuberculosis (strain ATCC 25618 / H37Rv)) (UniProt P9WIL5). The test can be described thus: Recombinant Mtb pantothenate synthetase (PanC) inhibitors, coupled enzyme, confirmatory (AID 375).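 Further: 0% = full reaction with vehicle and 100% = no enzyme background.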 Conditions: coupled enzyme assay; at 10 µM, active compounds read high.
Pantothenate synthetase (Mycobacterium tuberculosis (strain ATCC 25618 / H37Rv)), sequence (P9WIL5 whole entry, looked up): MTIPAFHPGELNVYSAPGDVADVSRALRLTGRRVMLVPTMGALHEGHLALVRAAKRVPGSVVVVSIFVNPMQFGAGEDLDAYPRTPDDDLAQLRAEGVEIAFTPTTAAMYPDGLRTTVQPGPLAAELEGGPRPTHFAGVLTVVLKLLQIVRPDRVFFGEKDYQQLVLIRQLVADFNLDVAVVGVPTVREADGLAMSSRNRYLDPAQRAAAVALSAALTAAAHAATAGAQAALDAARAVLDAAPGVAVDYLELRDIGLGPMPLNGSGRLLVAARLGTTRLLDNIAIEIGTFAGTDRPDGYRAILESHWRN
Consider `Cn1c(=O)[nH]c(=O)c2c1nc(N1CCNCC1)n2Cc1cccc2ccccc12`, for which the inhibition – broadly, the change of the read-out against control, counted positive when it falls – is 8%.

On to `Cc1cc(C)n(CC(=O)n2c3c(c4ccccc42)CCCC3)n1`, for which the inhibition is 2%.

Consider `CC(CC(=O)NCc1ccccc1)C1CCCO1` (stereo not given), for which the inhibition is 0%.

On to `O=C(c1ccccc1)c1coc2ccc(O)c(CN3CCOCC3)c12`, for which the inhibition was 4%.

On to `CC(CCC(=O)Nc1nncs1)C(=O)O` (stereo not given), for which the inhibition was 1%.

Regarding `CC(C)[C@H](NC(=O)OC(C)(C)C)c1nnc(SCC(=O)Nc2ccc(Br)cc2)o1`, the inhibition was 0%.

Consider `CCn1cc(/C=C(/C#N)S(=O)(=O)c2ccccc2)cn1`, for which the inhibition was 2%.

On to `O=C(NCc1ccc(F)cc1)c1cc2ccccn2n1`, for which the inhibition is 1%.

Take `O=C(O)C1CCCCC1C(=O)NCCc1ccccc1` (stereo not given): the inhibition was 0%.

As to `C[C@@H]1C[C@H]2[C@@H]3C[C@H](F)C4=CC(=O)C=C[C@]4(C)[C@@]3(F)[C@@H](O)C[C@]2(C)[C@@]1(O)C(=O)CO`, the inhibition was 0%.

With `C[N+]1=C2CCCCCN2C(O)(c2ccccc2)C1` (stereo not given), the inhibition is 7%.

With `O=C(OCC(=O)N1CCCC1)c1cncc(Br)c1`, the inhibition was 1%.

As to `COC(=O)c1oc2ccc(Br)cc2c1NC(C)=O`, the inhibition is 0%.

Regarding `O=C(c1c(F)cccc1F)N(Cc1ccccn1)C1CCCC1`, the inhibition is 1%.

On to `Fc1cccc(Nc2ncnc3c2cnn3-c2ccccc2)c1`, for which the inhibition is 2%.

As to `Cc1ccc(-n2nnnc2SCC(=O)c2cc(C)n(-c3cc(C)on3)c2C)cc1`, the inhibition was 4%.

On to `C=CCSc1nc2c(c(=O)[nH]c(=O)n2C)n1CC`, for which the inhibition was 2%.

Turning to `Cc1ccc(N(Cc2ccco2)C(=O)c2cccc(S(=O)(=O)N(C)C)c2)cc1`, the inhibition is 5%.

For `CN(C)S(=O)(=O)c1cccc(C(=O)Nc2cccnc2)c1`, the inhibition is 0%.

For the compound `Cc1ccc2[nH]c(=O)c(CN(CCc3ccccc3)Cc3nnnn3CC3CCCO3)cc2c1` (stereo not given), the inhibition is 2%.

Turning to `CS(=O)(=O)N(CC(=O)Nc1ccc2c(c1)OCO2)Cc1ccc(Cl)cc1`, the inhibition is 0%.

For the compound `CCN1CCN(c2ncnc3c2cnn3-c2ccc(C)cc2C)CC1`, the inhibition is 9%.

As to `Cc1cccc(NC(=O)c2cc(NC(=O)c3ccco3)ccc2Cl)n1`, the inhibition is 0%.

With `CN(C)c1ccnc(NCc2ccccc2)c1C#N`, the inhibition is 0%.

For the compound `COc1ccc(-c2nn(-c3ccccc3)cc2/C=N/n2cnnc2)cc1OC`, the inhibition is 9%.

`O=C(O)CCCc1ccccc1`: the inhibition was 0%.

With `Cc1cccc(C)c1NC(=O)CC(NCc1ccco1)C(=O)O` (stereo not given), the inhibition was 0%.

For `CCN(CC)c1ccc2cc(NC(=O)CCC(=O)O)c(=O)oc2c1`, the inhibition is 0%.

On to `CN(C)c1ccc(C(=O)OCC(=O)NC2CCCCC2)cc1`, for which the inhibition is 0%.

As to `COc1cccc(C(=O)Nc2ccc(NC(=O)C(C)(C)C)cn2)c1`, the inhibition is 0%.

As to `CCc1cc(-c2[nH]ncc2-c2ccc3c(c2)OCO3)c(O)cc1O`, the inhibition is 0%.

Consider `COc1cccc(-c2cc(C(=O)Nc3c(C)nn(Cc4ccccc4)c3C)no2)c1`, for which the inhibition was 0%.

Take `COC(=O)c1nnn(-c2ccccc2)c1N`: the inhibition is 4%.

For the compound `CC(C)Cn1c(CN2CCN(c3ccccc3F)CC2)nc2c1c(=O)[nH]c(=O)n2C`, the inhibition is 0%.

Take `O=C(Nc1ccc2oc(=O)ccc2c1)c1cccnc1`: the inhibition is 0%.

For `CCCCOc1ccccc1C(=O)NCCCC(=O)O`, the inhibition was 0%.

For `CC1CCc2nn(CC(=O)NCc3ccc4c(c3)OCO4)cc2C1` (stereo not given), the inhibition was 1%.

As to `Cc1cccc(CC(=O)Nc2c3c(nn2-c2cccc(Cl)c2)CS(=O)C3)c1` (stereo not given), the inhibition is 2%.

For `O=c1oc2ccccc2cc1NCc1ccccc1O`, the inhibition was 0%.

For the compound `CCOc1ccc(N2CC(C(=O)Nc3ccc(F)cc3F)CC2=O)cc1` (stereo not given), the inhibition is 6%.

Values taken from PubChem BioAssay.
